Drawing on PubChem BioAssay, this text covers composite z-score for 35 molecules.

For the assay, the target named is Follistatin-related protein 3 (Homo sapiens) (UniProt O95633). Briefly: compounds binding follistatin-related protein 3 – biochemical, small-molecule microarray, 635 nm fluorescence, primary screen (AID 1105).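 Further: score merges emission near 667 nm and signal to noise per printed spot across three slides.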 As to conditions: FSTL3 binding, higher = more signal.
Sequence of Follistatin-related protein 3 (Homo sapiens) (O95633 whole entry, looked up): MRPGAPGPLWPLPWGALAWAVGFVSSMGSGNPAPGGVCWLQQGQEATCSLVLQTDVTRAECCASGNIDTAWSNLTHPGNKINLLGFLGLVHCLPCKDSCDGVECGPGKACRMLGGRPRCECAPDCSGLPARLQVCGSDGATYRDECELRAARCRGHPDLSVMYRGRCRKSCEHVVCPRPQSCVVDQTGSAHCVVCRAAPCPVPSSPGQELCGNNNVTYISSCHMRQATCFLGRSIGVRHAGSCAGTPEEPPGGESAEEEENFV
In turn, `CCOC(=O)C1=CCC(c2ccco2)N(S(=O)(=O)c2ccc(C)cc2)C1` (stereo not given) returned a composite z-score of 1.22. The result for `COCCOC(=O)N1C(=O)[C@@]2(c3cc(C#CCC(C(=O)OC)C(=O)OC)ccc31)[C@H](C(=O)NC[C@H](O)c1ccccc1)[C@H]1C(=O)O[C@H](c3ccccc3)[C@H](c3ccccc3)N1[C@@H]2c1ccc(OCCO)cc1` reads 1.09; that for `CCCNC(=O)[C@@]1(Sc2ccc(C)cc2)CC(=O)N(C(C)C)[C@@H]1c1ccc(CO)cc1I`, -1.35.

`COC(=O)[C@@]1(Cc2ccc(F)cc2)[C@H]2c3cc(C(=O)N4CCCC4)n(C)c3C[C@H]2CN1C(=O)c1ccccc1` registered a composite z-score of -0.296.

`O=C1O[C@H](c2ccccc2)[C@H](c2ccccc2)N2[C@H]1[C@@H](C(=O)N1CCCCCCC1)[C@]1(C(=O)Nc3ccc(C#CC4(O)CCCCCC4)cc31)[C@H]2c1ccc(O)cc1` yielded a composite z-score of 1.58. The figure for `O=C1O[C@H](c2ccccc2)[C@H](c2ccccc2)N2[C@H]1[C@@H](C(=O)O)[C@]1(C(=O)Nc3ccc(C#CC4(O)CCCCCC4)cc31)[C@H]2c1ccc(O)cc1` is -0.544; for `COCCOC(=O)N1C(=O)[C@@]2(c3ccccc31)[C@H](c1ccccc1OCCO)N1[C@H](c3ccccc3)[C@H](c3ccccc3)OC(=O)[C@H]1[C@@H]2C(N)=O` it is 1.43; for `NC(=O)[C@@H]1[C@H]2C(=O)O[C@H](c3ccccc3)[C@H](c3ccccc3)N2[C@H](c2ccc(OCCO)cc2)[C@@]12C(=O)Nc1ccc(C#CCCO)cc12` it is -0.12. The result for `Cc1cccc([C@H]2C[C@H]3C(Br)=C[C@@H]2C(=O)[C@]32CO2)c1` reads -0.412.

As to `COc1ccc(C#Cc2ccc3c(c2)[C@]2(C(=O)N3)[C@H](C(=O)Nc3nc4ccccc4s3)[C@H]3C(=O)O[C@H](c4ccccc4)[C@H](c4ccccc4)N3[C@@H]2c2ccccc2OCCO)cc1`, the composite z-score was 0.821.

In turn, `C=CCNC(=O)[C@@H]1[C@H]2C(=O)O[C@H](c3ccccc3)[C@H](c3ccccc3)N2[C@H](c2ccc(OCCO)cc2)[C@@]12C(=O)N(C(=O)OCCOC)c1ccc(C#CCCO)cc12` yielded a composite z-score of 1.24. The result for `COCC(=C=CC[C@@H](O)c1cccc(OCCO)c1)CCO` reads 0.167; that for `COCCOC(=O)N1C(=O)[C@@]2(c3cc(C#CC4(O)CCCCCC4)ccc31)[C@H](C(=O)N1CCN(c3ncccn3)CC1)[C@H]1C(=O)O[C@H](c3ccccc3)[C@H](c3ccccc3)N1[C@@H]2c1ccccc1OCCO`, 1.29. The figure for `[N-]=[N+]=Nc1ccccc1C[C@]1(C(=O)O)N=C(c2ccc(OCCCO)cc2)O[C@H]1c1ccccc1N=[N+]=[N-]` is 0.546; for `NC(=O)NCC#Cc1ccc2c(c1)[C@]1(C(=O)N2)[C@H](C(=O)N2CCN(c3ncccn3)CC2)[C@H]2C(=O)O[C@H](c3ccccc3)[C@H](c3ccccc3)N2[C@@H]1c1ccc(OCCO)cc1` it is 1.08; for `CN(C)C(=O)[C@@]1(Cc2ccccc2)COC(c2ccc(OCCCO)cc2)=N1` it is -0.718. Regarding `CCN(CC)c1ccc(N2CC=CC34O[C@@H]5C=CCCOC(=O)C5[C@H]3C(=O)N(CCO)[C@@H]4C2=O)cc1` (stereo not given in full), the composite z-score was -1.45. With `C[C@@H]1ON(c2ccc(I)cc2)[C@H](c2ccc(OC(=O)OC(C)(C)C)cc2)[C@H]1C(=O)N1C(=O)OC[C@H]1Cc1ccccc1`, the composite z-score was 0.872.

For `COc1cc(CO)cc(I)c1O[C@H]1C=C(C(=O)NCCO)C[C@@H](NCC2CCCCC2)[C@@H]1O`, the composite z-score worked out at 0.607. Molecule `C=CCNC(=O)[C@@H]1[C@H]2C(=O)O[C@H](c3ccccc3)[C@H](c3ccccc3)N2[C@H](c2ccc(O)cc2)[C@@]12C(=O)Nc1ccc(C#CCC(C(=O)OC)C(=O)OC)cc12` showed a composite z-score of 0.544. The figure for `CCOC(=O)C1=C[C@@H](c2ccccc2)N(S(=O)(=O)c2ccc(C)cc2)[C@H]1c1ccccc1` is -0.0021. Molecule `[N-]=[N+]=NC[C@H](Cc1ccccc1)NC(=O)c1ccccc1` registered a composite z-score of -0.394. The result for `COc1ccc(C(O)C2C=CC3C(=O)N(c4ccccc4)C(=O)C3N2Nc2ccccc2F)cc1` (stereo not given) reads 0.0817; that for `C#C[C@@H](CC)O[Si](C#CCCCC#N)(C(C)C)C(C)C`, -0.669.

With `CCCCCCCCCCC(O)C1C=CC2C(=O)N(C)C(=O)C2N1Nc1cc(OC)c(OC)c(OC)c1` (stereo not given), the composite z-score is -1.29. Molecule `C=C[C@H](C)[C@H](OC(=O)Nc1ccc(OC)cc1)c1ccc(OCCO)cc1` yielded a composite z-score of -0.844. `COCCOC(=O)N1C(=O)[C@@]2(c3cc(C#CC4(O)CCCCCC4)ccc31)[C@H](c1ccc(OCCO)cc1)N1[C@H](c3ccccc3)[C@H](c3ccccc3)OC(=O)[C@H]1[C@@H]2C(=O)Nc1nc2ccccc2s1`: the composite z-score is 1.33. `O=c1cccc(-c2ccco2)o1` displayed a composite z-score of 1.02. The molecule `CN(C)C(=O)[C@@]1(Cc2ccccc2N=[N+]=[N-])N=C(c2ccc(OCCCO)cc2)O[C@H]1c1ccccc1` had a composite z-score of 0.465.

Molecule `CC(C)[C@H]1NC(=O)[C@@]23C(=O)N[C@@H](Cc4ccccc4)C2[C@H](C)[C@@]2(C)O[C@H]2C3/C=C/CCC/C=C/CNC(=O)[C@H](Cc2ccccc2)NC1=O` (stereo not given in full) displayed a composite z-score of 0.0435. The figure for `C=CCC(OC(C)=O)[C@@H]1[C@@H](N(Cc2cc3ccccc3o2)C(=O)c2ccc(-c3ccccc3)cc2)c2cc(OCCCO)ccc2N1C(=O)Cc1ccc(OC)cc1` (stereo not given in full) is 0.307; for `[N-]=[N+]=NCc1ccccc1[C@H]1OC(c2ccc(OCCCO)cc2)=N[C@@]1(CCS(=O)(=O)c1ccccc1)C(=O)NCc1ccccc1` it is 0.819. The figure for `CC(=O)n1cc(C(O)C2C=CC3C(=O)N(c4ccccc4)C(=O)C3N2Nc2ccc(C(C)C)cc2)c2ccccc21` (stereo not given) is 0.766; for `C=C(COC)C(=O)CC[C@H](OC(C)=O)c1ccc(OCCO)cc1` it is 0.576. The figure for `Cc1ccccc1C(O)C1C=CC2C(=O)NC(=O)C2N1Nc1ccc(Cl)cc1Cl` (stereo not given) is 0.511.
